Rows were chosen to be rich in hits. Some 13% of all compounds tested hit in one or more screens of this group.
USP7 inh: blocks human USP7 ubiquitin-rhodamine cleavage; inhibition, % at 20 µM; Q93009; hit rate 0.3% among 47,000; purified USP7, Ub-rhodamine cleavage fluorescence
USP30 inh: inhibitors of human USP30 deubiquitinase; purified USP30, Ub-rhodamine cleavage fluorescence; hit rate 5.3% among 47,000; inhibition, % at 25 µM; Q70CQ3; AID 1645860
USP28 block: human USP28 deubiquitinase inhibition. inhibition, % at 25 µM. purified USP28, Ub-rhodamine cleavage fluorescence, 30 min. AID 1645857. hit rate 3% among 47,000
USP17 inh: blocks human USP17 ubiquitin-rhodamine cleavage; A8MUK1; purified USP17, Ub-rhodamine cleavage fluorescence, 3 h; inhibition, % at 50 µM; hit rate 6.5% among 47,000; AID 1645855
Target sequence (A8MUK1 whole entry, looked up): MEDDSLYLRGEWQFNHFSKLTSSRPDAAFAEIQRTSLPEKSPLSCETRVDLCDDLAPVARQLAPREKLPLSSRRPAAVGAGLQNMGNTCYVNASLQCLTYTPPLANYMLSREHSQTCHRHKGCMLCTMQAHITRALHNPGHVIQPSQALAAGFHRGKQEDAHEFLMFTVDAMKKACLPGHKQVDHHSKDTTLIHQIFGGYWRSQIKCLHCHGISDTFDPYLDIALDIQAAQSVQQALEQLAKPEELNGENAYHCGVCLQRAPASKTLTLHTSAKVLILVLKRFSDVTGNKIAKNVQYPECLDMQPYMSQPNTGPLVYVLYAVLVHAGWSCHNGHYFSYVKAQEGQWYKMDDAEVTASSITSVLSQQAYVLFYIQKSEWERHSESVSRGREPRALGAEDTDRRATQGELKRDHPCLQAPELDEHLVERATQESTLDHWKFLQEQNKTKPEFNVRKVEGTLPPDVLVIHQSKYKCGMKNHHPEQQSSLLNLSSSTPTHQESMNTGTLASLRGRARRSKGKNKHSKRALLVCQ
USP10 block: inhibitors of human USP10 deubiquitinase | Q14694 | purified USP10, Ub-rhodamine fluorescence, 60 min | inhibition, % at 20 µM | hit rate 1.1% among 47,000
USP8 inh: inhibitors of human USP8 deubiquitinase. purified USP8, Ub-rhodamine cleavage fluorescence, 30 min. inhibition, % at 20 µM. AID 1645853. P40818. hit rate 4.2% among 47,000
Numbers without * were called inactive; i = inactive; · = no result shown. Cut-off read from the data, not from the text of the source: active = inhibition above about 30%; inactive = the rest.

SMILES	USP7 inh	USP30 inh	USP28 block	USP17 inh	USP10 block	USP8 inh
Cc1cc(Nc2cccc(C(=O)Nc3ccccc3)c2)n2nc(-c3cccnc3)nc2n1	5	21	9	28	-1	16
Cc1ccccc1CC(=O)NC(C)(C)c1nc2c(c(C(N)=O)n1)OCO2	3	0	-5	-1	3	-22
O=S(=O)(Nc1cc(S(=O)(=O)N2CCCCC2)ccc1O)c1ccc2c(c1)OCCCO2	3	0	11	34*	7	83*
CN(C(=O)CSc1nnnn1-c1ccccc1)c1ccccc1	-5	19	3	8	-1	4
CC(=O)N1Cc2cc(C)ccc2OC2(CCCN(Cc3ccncc3)C2)C1 (centres undefined)	-1	-12	2	1	-4	7
COCCN1C(=O)c2ccccc2C(C(=O)Nc2ncccc2C)C12CCCCC2 (centres undefined)	4	0	3	3	2	6
CCCn1c(=O)c(-c2ccc(C(=O)NCc3ccc(OC)cc3)cc2)nc2cccnc21	31*	32*	13	87*	33*	65*
CCOc1ncccc1C(=O)Nc1ccnn1Cc1ccccc1	0	-12	-2	-10	50*	1
COc1ccc(-c2cc(-c3ccccc3)nc(SCC(N)=O)c2C#N)cc1OC	19	-7	-10	75*	22	28
O=C(NC1CCC1)c1ccc2nnc(C3CCN(Cc4ccccc4)C3)n2c1 (centres undefined)	-2	-13	-7	-13	-4	-169
COc1ccc(-c2cc3c(=O)n(CC(=O)Nc4ccccc4Cl)ccn3n2)cc1	4	6	10	55*	6	-2
CCn1c(SCC(=O)Nc2ccc(C)cc2)nnc1-c1cnccn1	-1	-12	-1	-1	-2	-1
CC1Oc2ccccc2N(CC(=O)Nc2cn[nH]c2)C1=O (centres undefined)	3	-2	5	-1	-2	-5
COc1ccccc1CNC(=O)Cn1c(C)nc2onc(C)c2c1=O	5	35*	13	16	4	1
COc1ccc(N2CCn3c(SCC(=O)Nc4cccc(F)c4)nnc32)cc1	13	34*	9	37*	12	31*
Cc1nn(-c2ccccc2)c2nc(C3CCN(C(=O)c4n[nH]c5c4CCC5)CC3)ccc12	8	38*	10	15	12	18
COc1ccc(-n2c(SCC(=O)N3CCCC3)nc3n[nH]c(C)c3c2=N)cc1	3	-11	-4	17	0	-1
O=S(Cc1cc(N2CCCC2)nc(-c2ccccn2)n1)c1ccc(Cl)cc1 (centres undefined)	-6	-3	23	-29	0	-115
COc1cccc(-c2nc(C(N)=O)c3[nH]c(=O)n(-c4cccc(Cl)c4)c3n2)c1OC	-1	-110	-17	51*	-8	-12
O=C(CSc1ccc2nnc(-c3cccc(F)c3)n2n1)c1ccccc1	12	-22	-11	30*	-2	-8
COc1ccc(NC(=O)c2ccco2)cc1NC(=O)COc1ccc(Cl)cc1Cl	13	-5	0	-2	1	43*
C=C(NC(=O)C(=C)NC(=O)c1csc(C2=N[C@@H]3c4csc(n4)[C@H]4NC(=O)c5csc(n5)[C@H]([C@](C)(O)[C@@H](C)O)NC(=O)[C@H]5CSC(=N5)/C(=C/C)NC(=O)C([C@@H](C)O)NC(=O)c5csc(n5)C3(CC2)NC(=O)[C@H](C)NC(=O)C(=C)NC(=O)[C@H](C)NC(=O)C([C@@H](C)CC)N[C@@H]2C=Cc3c(C(C)O)cc(nc3[C@H]2O)C(=O)OC4C)n1)C(N)=O (some centres undefined)	-8	-133	-13	54*	-13	-52
Cc1cc(C)cc(Nc2nc3ccncc3n(Cc3ccccc3)c2=O)c1	-2	17	-11	23	-1	-30
COC(=O)c1ccc(C(=O)OC)c(N2C(=O)CSCC2=O)c1	-9	49*	13	20	7	36*
Cc1noc(-c2cc(=O)n(CC(=O)NCc3ccccc3)c3ccccc23)n1	7	6	6	53*	10	1
SMILES	USP7 inh	USP30 inh	USP28 block	USP17 inh	USP10 block	USP8 inh
CCc1nc2ccc(C(=O)Nc3nc(-c4ccc5c(c4)CCN5C(=O)C(C)C)cs3)cc2nc1CC	-12	-130	-27	-17	-1	-5
CNc1nccnc1C1CN(Cc2cc3cc(OC)ccc3[nH]2)CCO1 (centres undefined)	-6	-47	-14	-12	-12	5
Cc1ccc(Cn2cc(C(=O)Nc3ccccc3C(N)=O)ccc2=O)cc1	10	24	17	29	22	54*
CN(C)C(=O)CN1Cc2c(C(=O)N3CC=CC3)ncn2-c2ccccc2S1(=O)=O	0	18	5	9	1	3
Cc1ccc(-n2ncc3c(O)c(C(=O)Nc4ccccc4F)c(=O)[nH]c32)cc1	-14	19	11	11	18	83*
Cc1ccc(Cn2c(=O)c3ccccc3n3c(CCC(=O)N4CCN(c5ccccn5)CC4)nnc23)cc1	-4	55*	27	43*	18	-21
O=C(NCCc1ccccc1)c1ccc2c(=O)n(CCC3=CCCCC3)c(=O)[nH]c2c1	5	0	0	-9	24	0
COCCOCc1nc2n(n1)C(CC(=O)Nc1cccc3ccccc13)C(=O)N2 (centres undefined)	4	-34	3	6	0	0
O=C(NC1CCCC1)C1c2c(ccc3ccccc23)OCC(=O)N1c1cccc(F)c1 (centres undefined)	-4	5	1	10	1	-1
Cc1ccc2nc3c(cc2c1)CN(Cc1ccco1)C(=O)O3	-4	2	-2	18	8	3
Cc1nn(-c2ccc(F)cc2)c(C)c1S(=O)(=O)N1CCN(c2ccccn2)CC1	36*	38*	4	24	5	-2
COc1ccc(-n2nnc(C(=O)Nc3ccccc3)c2N)cc1	7	14	12	51*	4	19
CCn1cc(-c2nc(-c3ccccc3)no2)c(=O)c2cc(F)ccc21	4	11	-2	67*	8	0
COc1ccc(Cl)cc1NC(=O)CSc1ncnc2nc[nH]c12	22	33*	43*	26	47*	74*
COc1cnc(CSc2ccccc2)cc1OCC(=O)Nc1ccccc1F	5	25	-3	36*	7	5
Cc1ccccc1Cn1cc(C(=O)Nc2ccccc2C(N)=O)ccc1=O	-4	6	-1	-7	15	12
COc1ccccc1NS(=O)(=O)c1cccc(NS(=O)(=O)c2cc(/C=C/C(=O)O)cc(OC)c2OC)c1	4	12	11	-1	0	-2
Cc1cccc(NC(=O)Cc2nnc(-c3ccc4ncccc4c3)o2)c1	-5	-28	-7	-5	-6	-278
Cc1ccc(-n2c(=O)[nH]c3c(c2=O)C(C)(C)Cc2ccccc2-3)cc1	4	0	-5	14	0	0
O=C(CSc1nc2ccccc2[nH]1)NCc1ccccc1F	-4	1	3	1	4	6
Cn1c(=O)n(CC(O)c2ccccc2F)c2ccccc21 (centres undefined)	-2	4	5	10	0	15

Screens: PubChem BioAssay, Buhrlage Lab, Dana-Farber Cancer Institute and Novartis Institutes for BioMedical Research (Cambridge, Mass)
